Test results reported in PubChem BioAssay (NCI).
About 83,000 compounds went through this panel and 20% of them were active in at least one assay; those are over-represented in the sample as a whole.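 Step 1: grow cells in 96-well plates. Step 2: add test compound at a single concentration. Step 3: incubate 48 h. Step 4: record percent growth.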 Values without a mark were called inactive. Activity calls are given as the source filed them. How the source made its calls: active means growth percent below 10; inactive means the rest.

Columns and labels:
Test in all cases: NCI-60 one-dose screen, 48 h (100 = growth as untreated, 0 = no growth, -100 = all killed)
Conditions in all cases: 10 µM
SK-MEL-2 melanoma = tested on: SK-MEL-2 melanoma
SN12C renal = tested on: SN12C renal
UO-31 renal = tested on: UO-31 renal
TK-10 renal = tested on: TK-10 renal
ACHN renal = tested on: ACHN renal
CAKI-1 renal = tested on: CAKI-1 renal
A498 renal = tested on: A498 renal
CCRF-CEM leukemia = tested on: CCRF-CEM leukemia
MOLT-4 leukemia = tested on: MOLT-4 leukemia
SR leukemia = tested on: SR leukemia
RPMI-8226 leukemia = tested on: RPMI-8226 leukemia
OVCAR-8 ovarian = tested on: OVCAR-8 ovarian
OVCAR-5 ovarian = tested on: OVCAR-5 ovarian
OVCAR-4 ovarian = tested on: OVCAR-4 ovarian
SK-OV-3 ovarian = tested on: SK-OV-3 ovarian
IGROV1 ovarian = tested on: IGROV1 ovarian
OVCAR-3 ovarian = tested on: OVCAR-3 ovarian
HS 578T breast = tested on: HS 578T breast
NCI/ADR-RES ovarian = tested on: NCI/ADR-RES ovarian
EKVX NSCLC = tested on: EKVX NSCLC

Row | SMILES | growth (SK-MEL-2 melanoma) | growth (SN12C renal) | growth (UO-31 renal) | growth (TK-10 renal) | growth (ACHN renal) | growth (CAKI-1 renal) | growth (A498 renal) | growth (CCRF-CEM leukemia) | growth (MOLT-4 leukemia) | growth (SR leukemia) | growth (RPMI-8226 leukemia) | growth (OVCAR-8 ovarian) | growth (OVCAR-5 ovarian) | growth (OVCAR-4 ovarian) | growth (SK-OV-3 ovarian) | growth (IGROV1 ovarian) | growth (OVCAR-3 ovarian) | growth (HS 578T breast) | growth (NCI/ADR-RES ovarian) | growth (EKVX NSCLC) [%]
1 | COc1ccc(-c2cc(=O)n(-c3nc4ccccc4[nH]3)[nH]2)cc1OC | 51% | 75% | 56.1% | 93.9% | 57.6% | 38.7% | 30.9% | -4.05% (active) | -32% (active) | 48.6% | 81.4% | 64.8% | 93.1% | 93.8% | 87.2% | 70.6% | 90.1% | 48.2% | 20.1% | 
2 | CCOC(=O)CSC(=S)SCC(=O)OCC | 96.7% | 106% | 102% | 132% | 109% | 103% | 121% | 85.1% | 96.6% | 84.8% | 95.4% | 93% | 107% | 97.4% | 98.2% | 117% | 122% | 106% | 106% | 
3 | CCCCCc1cc[n+](CC(=O)c2ccc(Cl)cc2)cc1 | 109% |  |  | 98.4% | 99% | 92.5% | 63.1% | 102% | 92.7% | 86% | 91.5% | 98.8% | 71.4% | 96.3% | 99.1% | 86.5% | 59.8% | 95.9% | 99.7% | 93.1
4 | COc1ccc(CSc2nc3cc(OC)c(OC)cc3c(=O)n2-c2ccc(OC)cc2OC)cc1 | 91.5% | 90.1% | 55.4% | 108% | 94% | 68.7% | 58.6% | 92.7% | 79.4% | 59.5% | 63.7% | 89.2% | 102% | 83.2% | 114% | 86.1% | 92.1% | 86.7% | 79.5% | 
5 | COc1ccc(C(=O)c2sc3nc(-c4cccs4)ccc3c2N)cc1OC | 15.7% | 62% | 45.6% | 49.4% | 64.7% | 62% | 39.4% | 34.5% | 23.3% | 14.5% | 43.4% | 53% | 82.2% | 61.2% | 70.9% | 63.3% | 45.1% | 50.4% | 37.8% | 
6 | COc1cc(C2CC(=O)Nc3c2c(C)nn3-c2nc3ccccc3[nH]2)cc(OC)c1O (stereo not drawn) | -7.45% (active) | 81.2% | 8.39% (active) | 37.2% | 31.1% | 78.9% | 22.5% | 0.819% (active) | -36% (active) | 9.39% (active) | 83.5% | 19.9% | 112% | 63.8% | 2.53% (active) | 28.2% | 20.9% | 8.42% (active) | 80.6% | 
7 | C[C@@H]1N=C(c2ccc(Br)cc2)Nc2nc3ccccn3c2C1=O | 47.4% | 91.8% | 62% | 110% | 69.2% | 44.1% | 69.9% | 79.4% | 57.5% | 30% | 94% | 72.5% | 82.4% | 77.5% | 72% | 43.1% | 17.3% | 71.3% | 39.4% | 
8 | O=c1c2cccc3c(Nc4ccc(Br)cn4)ccc(c32)c2nc3ccccc3n12 | 108% | 92.3% | 52.1% | 78.1% | 90.2% | 83.9% | 93.9% | 97.9% | 92.9% | 52.9% | 56.2% | 103% | 90.7% | 53.7% | 94.3% | 48.9% | 94.1% | 81.2% | 93.5% | 
9 | O=[N+]([O-])c1cc2ncccc2c2ncccc12 | 84.9% | 87.2% | 52.1% | 106% | 65.3% | 84.2% | 111% | 74.9% | 61.4% | 74% | 82.8% | 63.3% | 98.3% | 103% | 94.4% | 56.3% | 84.5% | 104% | 75.1% | 
10 | C=CCn1ccc(=O)nc1SC | 107% | 104% | 89% | 101% | 108% | 106% | 104% | 104% | 100% | 112% | 108% | 100% | 109% | 106% | 105% | 120% | 113% | 106% | 104% | 
11 | C=CCn1c(C)nc2cc(Nc3nc(Nc4ccc5nc(C)n(CC=C)c5c4)c4ccccc4n3)ccc21 | -84.1% (active) | -69.6% (active) | -94.4% (active) | -97.2% (active) | -97.4% (active) | -86.4% (active) | -100% (active) | -11.3% (active) | -26.8% (active) | -44.2% (active) | -24% (active) | -40.9% (active) | -92.5% (active) | -100% (active) | -95.7% (active) | -93.8% (active) | -99.8% (active) | -48.1% (active) | -23.7% (active) | 
12 | COc1ccc2nc(-c3ccccc3)cc(C(C)=O)c2c1 | 96.6% | 94.9% | 73.8% | 89.7% | 97.7% | 87.9% | 74.8% | 91.2% | 73.1% | 81.6% | 94.5% | 97.3% | 92.4% | 103% | 107% | 86.2% | 115% | 94.3% | 90.1% | 
13 | O=C(O)c1ccc(CNc2ccc(C(=O)CCl)cc2)cc1 | 96.6% | 99.3% | 106% | 104% | 99.3% | 86.7% | 61.4% | 48.7% | 87.9% | 41.8% | 85.7% | 99.3% | 96.8% | 91% | 100% | 134% | 90.5% | 87.4% | 123% | 
14 | COc1ccc2nc(C)cc(Nc3ccc(Cl)cc3)c2c1 | 104% | 97.4% | 91.1% | 109% | 105% | 101% | 103% | 94.5% | 110% | 113% | 102% | 101% | 101% | 90.5% | 105% | 98.2% | 105% | 112% | 102% | 
15 | COc1ccc(C2=NNC(c3sc(Cl)nc3Cl)C2)cc1 (stereo not drawn) | 62.8% | 22.4% | 85.3% | 116% | 105% | 97.4% | 102% | 17.7% | 7.63% (active) | 2.77% (active) | 81% | 70.3% | 123% | 80.5% | 90% | 63.3% | 61.9% | 114% | 105% | 
16 | Cc1ccc(-c2cc(-c3cccc(Nc4ccnc5cc(Cl)ccc45)c3)nc3nc(N)[nH]c(=O)c23)cc1 | 87.6% | 96.6% | 78.1% | 112% | 105% | 94.8% | 109% | 56.1% | 81.8% | 48.9% | 92.8% | 92.5% | 108% | 111% | 111% | 76.7% | 92.7% | 104% | 100% | 
